Records with an inconclusive call do not appear. More than one record can exist for a structure, and the calls need not agree. The source made the active and inactive calls. The calls were made as follows, unless noted: active = hit-call score of the fitted dose curve at least 0.9, where 1 is the maximum; inconclusive = response in the unintended direction; inactive = score below 0.9.
How the values were obtained:
[1] = CLD_ACTIN_6hr: CellzDirect (CLD) Gene Expression Assay for Baseline Control (Actin) at 6 hours (AID 2283676);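 also: active means increased actin mRNA relative to DMSO vehicle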
How it was run: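 Baseline actin transcript level measured by qNPA (S1 nuclease protection, chemiluminescence) in human hepatocyte cultures 6 h after chemical exposure; 0.2% DMSO vehicle as reference, cytotoxicity noted from morphology.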

[2] = read-out: Cytochrome P450 2B6 (Homo sapiens) (UniProt P20813); assay: CLD_CYP2B6_6hr: CellzDirect (CLD) Gene Expression Assay for xenobiotic metabolism (CYP2B6) at 6 hours (AID 2283677);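 also: actives raise CYP2B6 transcript above DMSO baseline so AC50 marks an inducer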
How it was run: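 CYP2B6 transcript levels, read by chemiluminescent qNPA, were fitted for increase versus DMSO baseline; cultured human liver hepatocytes from two donor preparations were harvested 6 h after exposure to test chemicals at multiple concentrations.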

[3] = read-out: Cytochrome P450 2C19 (Homo sapiens) (UniProt P33261); assay: CLD_CYP2C19_6hr: CellzDirect (CLD) Gene Expression Assay for xenobiotic metabolism (CYP2C19) at 6 hours (AID 2283678)
How it was run: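 CYP2C19 transcript induction was quantified by quantitative nuclease protection assay with chemiluminescent read-out, 6 h after dosing. Cells were primary human hepatocytes from two donor preparations, given fresh dosing solutions daily in 0.2% DMSO vehicle. Activity was relative to DMSO.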

[4] = CCTE_Padilla_ZF_144hpf_TERATOSCORE: (Legacy) CCTE's 144 Hour Post-fertilization zebrafish Assay Teratoscore, Padilla Lab (AID 2283679; active = hit-call score of the fitted dose curve at least 0.9, where 1 is the maximum; inactive = score below 0.9;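 as to AC50: zebrafish embryos with chorions exposed by immersion from 6-8 hpf to 5 dpf with daily renewal; teratogenicity score from eye scoring of death hatching and malformations at 144 hpf; higher score means more developmental defects relative to DMSO baseline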)
How it was run: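 Larvae scored by eye at 144 hpf for death, hatching and malformations after a day in clean Hanks'. Before that, daily-renewed exposure at 80 uM (0.4% DMSO, 26C) from roughly 6-8 hpf through 5 dpf, 4 embryos per chemical.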

[5] = read-out: Glyceraldehyde-3-phosphate dehydrogenase (Homo sapiens) (UniProt P04406); assay: CLD_GAPDH_6hr: CellzDirect (CLD) Gene Expression Assay for Baseline Control (Glyceraldehyde 3-phosphate dehydrogenase) at 6 hours (AID 2283681);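 also: active means increased signal relative to DMSO vehicle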
How it was run: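 GAPDH baseline-control readout from qNPA (S1 nuclease digestion, probe hybridization, chemiluminescence) in lysates of cultured human hepatocytes harvested 6 h post-dosing. Chemicals tested at multiple concentrations versus 0.2% DMSO vehicle; microscopy-based cytotoxicity flagged yes/no.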

[6] = read-out: HMG-CoA synthase (HMGCS2), HMGCS2 (gene 3158); assay: CLD_HMGCS2_6hr: CellzDirect (CLD) Gene Expression Assay for HMG-CoA synthase (HMGCS2) at 6 hours (AID 2283682);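 also: actives raise HMGCS2 transcript above the 0.2% DMSO vehicle baseline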
How it was run: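 HMGCS2 transcript induction read by quantitative nuclease protection with chemiluminescence, 6 h after dosing of primary human hepatocytes. Baseline was 0.2% DMSO vehicle; phase-contrast morphology gave a yes/no cytotoxicity annotation.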

[7] = read-out: ABC Transporter (ABCB1), ABCB1 (gene 5243); assay: CLD_ABCB1_24hr: CellzDirect (CLD) Gene Expression Assay for ABC Transporter (ABCB1) at 24 hours (AID 2283684);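 as to AC50: potency for increase in ABCB1 mRNA relative to DMSO vehicle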
How it was run: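 ABCB1 mRNA induction versus 0.2% DMSO vehicle was read by qNPA chemiluminescence at 24 h. Cultured human hepatocytes from two donor preparations received daily fresh dosing, and phase-contrast cytotoxicity calls were annotated alongside the data.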

[8] = read-out: Cytochrome P450 3A4 (Homo sapiens) (UniProt P08684); assay: CLD_CYP3A4_24hr: CellzDirect (CLD) Gene Expression Assay for xenobiotic metabolism (CYP3A4) at 24 hours (AID 2283689)
How it was run: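 CYP3A4 mRNA induction read by quantitative nuclease protection (chemiluminescence) 24 hr after dosing. Cultured human hepatocytes (two donor preparations) treated daily, vehicle 0.2% DMSO; phase-contrast morphology annotates cytotoxicity.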

[9] = read-out: Glyceraldehyde-3-phosphate dehydrogenase (Homo sapiens) (UniProt P04406); assay: CLD_GAPDH_24hr: CellzDirect (CLD) Gene Expression Assay for Baseline Control (Glyceraldehyde 3-phosphate dehydrogenase) at 24 hours (AID 2283692)
How it was run: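 GAPDH baseline-control readout: qNPA chemiluminescent mRNA signal in human primary hepatocytes harvested 24 h after daily dosing, normalised to 0.2% DMSO with positive fitting direction; cytotoxicity annotated by phase-contrast morphology.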

[10] = read-out: sulfotransferase (SULT2A), SULT2A1 (gene 6822); assay: CLD_SULT2A_24hr: CellzDirect (CLD) Gene Expression Assay for sulfotransferase (SULT2A) at 24 hours (AID 2283694)
How it was run: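 mRNA is measured by qNPA: probe hybridisation, S1 nuclease digestion, chemiluminescence, in lysates from human primary hepatocytes harvested 24 h after daily dosing. Vehicle was 0.2% DMSO. Phase-contrast microscopy flagged cytotoxicity (yes/no).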

[11] = read-out: Cytochrome P450 3A4 (Homo sapiens) (UniProt P08684); assay: CLD_CYP3A4_48hr: CellzDirect (CLD) Gene Expression Assay for xenobiotic metabolism (CYP3A4) at 48 hours (AID 2283698)
How it was run: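 CYP3A4 induction read by qNPA chemiluminescence after 48 h, with fresh dosing solutions on consecutive days, in cultured human hepatocytes (two donors). Vehicle 0.2% DMSO as baseline; microscopy-based cytotoxicity annotated yes/no alongside data.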

[12] = read-out: Glyceraldehyde-3-phosphate dehydrogenase (Homo sapiens) (UniProt P04406); assay: CLD_GAPDH_48hr: CellzDirect (CLD) Gene Expression Assay for Baseline Control (Glyceraldehyde 3-phosphate dehydrogenase) at 48 hours (AID 2283706);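 also: active means higher GAPDH mRNA than DMSO vehicle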
How it was run: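 GAPDH baseline-control readout: qNPA chemiluminescent mRNA quantitation in human liver primary cells 48 h after daily dosing on two consecutive days, vehicle 0.2% DMSO; gain of signal fitted against DMSO, cytotoxicity flagged by phase-contrast morphology.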

[13] = read-out: sulfotransferase (SULT2A), SULT2A1 (gene 6822); assay: CLD_SULT2A_48hr: CellzDirect (CLD) Gene Expression Assay for sulfotransferase (SULT2A) at 48 hours (AID 2283710);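 also: hits raise SULT2A1 transcript above the 0.2% DMSO vehicle baseline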
How it was run: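 SULT2A1 transcript measured by qNPA chemiluminescence in human primary hepatocyte cultures after 48 h, with fresh dosing solutions on two consecutive days; gain-of-signal fitting against 0.2% DMSO vehicle; cytotoxicity annotated from phase-contrast morphology.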

[14] = STM_H9_OrnithineISnorm_perc: Stemina devTOX quickPredict H9 human embryonic stem cell (hESC)-based Assay for Ornithine (ORN) Metabolite Biomarker, Normalized (AID 2283712; active = hit-call score of the fitted dose curve at least 0.9, where 1 is the maximum; inactive = score below 0.9;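 also: ornithine released into spent medium during last day measured by mass spectrometry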)
How it was run: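 Metabolite endpoint from spent media of pluripotent H9 cells treated 72 h with daily re-feeding; ornithine measured by UPLC-HRMS against its 13C spike-in and referenced to the median 0.1% DMSO vehicle response.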

[15] = read-out: xenobiotic metabolism (CYP1A1), CYP1A1 (gene 1543); assay: CLD_CYP1A1_48hr: CellzDirect (CLD) Gene Expression Assay for xenobiotic metabolism (CYP1A1) at 48 hours (AID 2283705)
How it was run: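 CYP1A1 transcript measured by quantitative nuclease protection (chemiluminescent) 48 h after two daily treatments of human hepatocyte cultures, versus 0.2% DMSO. Morphology-based cytotoxicity flags accompany data; two donor preparations used.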

[16] = read-out: glucuronosyltransferase (UGT1A1), UGT1A1 (gene 54658); assay: CLD_UGT1A1_24hr: CellzDirect (CLD) Gene Expression Assay for glucuronosyltransferase (UGT1A1) at 24 hours (AID 2283696)
How it was run: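 UGT1A1 transcript induction was measured by quantitative nuclease protection assay (chemiluminescence) in human hepatocyte cultures 24 h after daily fresh dosing, with 0.2% DMSO as vehicle and baseline.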

[17] = read-out: xenobiotic metabolism (CYP1A2), CYP1A2 (gene 1544); assay: CLD_CYP1A2_48hr: CellzDirect (CLD) Gene Expression Assay for xenobiotic metabolism (CYP1A2) at 48 hours (AID 2283703)
How it was run: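 Cytotoxicity was flagged yes/no from morphology, while CYP1A2 transcript induction was detected by qNPA chemiluminescence after a 48-hour exposure. Human primary hepatocyte cultures from separate donors received fresh dosing solutions daily over two days, with 0.2% DMSO as vehicle and baseline.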

[18] = read-out: Cytochrome P450 2C9 (Homo sapiens) (UniProt P11712); assay: CLD_CYP2C9_24hr: CellzDirect (CLD) Gene Expression Assay for xenobiotic metabolism (CYP2C9) at 24 hours (AID 2283688)
How it was run: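 Induction of CYP2C9 mRNA was quantified by quantitative nuclease protection assay (chemiluminescence), gain of signal versus 0.2% DMSO vehicle, 24 h after dosing. Human primary hepatocytes (two donors) received fresh chemical daily at multiple concentrations; morphology-based cytotoxicity flagged yes/no.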

[19] = read-out: glucuronosyltransferase (UGT1A1), UGT1A1 (gene 54658); assay: CLD_UGT1A1_48hr: CellzDirect (CLD) Gene Expression Assay for glucuronosyltransferase (UGT1A1) at 48 hours (AID 2283709);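 also: actives increase expression relative to DMSO so potency refers to induction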
How it was run: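 Quantitative nuclease protection assay (chemiluminescent) for UGT1A1 mRNA at 48 h in human hepatocyte cultures from two donors, redosed daily with fresh solutions. Induction fitted relative to 0.2% DMSO; phase-contrast morphology annotated cytotoxicity.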

Cytochrome P450 3A4 (Homo sapiens), sequence (P08684 whole entry, looked up): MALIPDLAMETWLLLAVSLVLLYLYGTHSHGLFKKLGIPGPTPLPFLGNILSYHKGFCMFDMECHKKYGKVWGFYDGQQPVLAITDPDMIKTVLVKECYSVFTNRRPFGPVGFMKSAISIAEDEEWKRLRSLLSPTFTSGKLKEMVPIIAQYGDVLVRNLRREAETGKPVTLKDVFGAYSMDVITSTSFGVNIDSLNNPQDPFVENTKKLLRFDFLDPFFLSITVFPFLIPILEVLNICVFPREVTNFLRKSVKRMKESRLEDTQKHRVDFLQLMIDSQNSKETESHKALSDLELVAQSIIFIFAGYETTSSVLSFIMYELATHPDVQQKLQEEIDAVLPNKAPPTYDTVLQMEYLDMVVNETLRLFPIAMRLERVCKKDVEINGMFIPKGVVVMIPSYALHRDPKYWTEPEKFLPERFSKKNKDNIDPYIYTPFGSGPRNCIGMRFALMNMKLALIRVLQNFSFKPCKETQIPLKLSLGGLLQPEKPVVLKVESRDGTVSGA
Cytochrome P450 2C19 (Homo sapiens), sequence (P33261 whole entry, looked up): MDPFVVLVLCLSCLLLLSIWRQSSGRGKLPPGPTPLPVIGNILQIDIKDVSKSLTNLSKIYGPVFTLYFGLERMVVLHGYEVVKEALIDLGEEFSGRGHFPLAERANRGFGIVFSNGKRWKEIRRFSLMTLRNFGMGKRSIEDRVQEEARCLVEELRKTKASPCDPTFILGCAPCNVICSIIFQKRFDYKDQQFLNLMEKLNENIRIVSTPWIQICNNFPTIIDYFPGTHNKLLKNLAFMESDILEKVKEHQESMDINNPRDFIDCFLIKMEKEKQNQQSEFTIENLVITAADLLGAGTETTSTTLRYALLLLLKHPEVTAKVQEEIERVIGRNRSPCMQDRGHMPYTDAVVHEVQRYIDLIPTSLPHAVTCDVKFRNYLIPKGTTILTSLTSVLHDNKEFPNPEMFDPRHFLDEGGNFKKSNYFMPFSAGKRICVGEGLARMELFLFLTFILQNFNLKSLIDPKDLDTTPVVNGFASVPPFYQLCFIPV
Glyceraldehyde-3-phosphate dehydrogenase (Homo sapiens), sequence (P04406 whole entry, looked up): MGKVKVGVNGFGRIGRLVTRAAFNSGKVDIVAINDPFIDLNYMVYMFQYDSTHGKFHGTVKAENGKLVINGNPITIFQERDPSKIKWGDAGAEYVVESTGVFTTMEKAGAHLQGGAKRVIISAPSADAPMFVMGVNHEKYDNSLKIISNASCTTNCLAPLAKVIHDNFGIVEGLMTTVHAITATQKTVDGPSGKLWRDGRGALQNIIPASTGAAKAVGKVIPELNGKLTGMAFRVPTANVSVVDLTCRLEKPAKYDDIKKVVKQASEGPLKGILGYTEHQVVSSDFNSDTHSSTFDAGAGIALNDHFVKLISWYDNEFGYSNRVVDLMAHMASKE

C#CCOC(=O)[C@@H](C)Oc1ccc(Oc2ncc(Cl)cc2F)cc1
outcome [1]: inactive | AC50 [2]: 0.000426 µM (active) | outcome [3]: inactive | AC50 [4]: 0.593 µM (active) | outcome [5]: inactive | outcome [6]: inactive | outcome [7]: inactive | outcome [8]: inactive | outcome [9]: inactive | outcome [10]: inactive | outcome [11]: inactive | outcome [12]: inactive | outcome [13]: inactive | AC50 [14]: 65.5 µM (active)

COC(=O)c1c(Cl)nn(C)c1S(=O)(=O)NC(=O)Nc1nc(OC)cc(OC)n1
outcome [1]: inactive | outcome [2]: inactive | AC50 [4]: 58.9 µM (active) | outcome [5]: inactive | outcome [6]: inactive | outcome [7]: inactive | AC50 [8]: 4.62 µM (active) | outcome [9]: inactive | outcome [10]: inactive | AC50 [11]: 6.72 µM (active) | outcome [15]: inactive | outcome [12]: inactive | outcome [13]: inactive

COC(=O)c1ccc(I)cc1S(=O)(=O)NC(=O)Nc1nc(C)nc(OC)n1
outcome [1]: inactive | AC50 [2]: 0.397 µM (active) | outcome [3]: inactive | outcome [4]: inactive | outcome [5]: inactive | outcome [6]: inactive | AC50 [7]: 20 µM (active) | AC50 [15]: 20 µM (active) | outcome [12]: inactive | outcome [13]: inactive | outcome [14]: inactive

c1ccc2[nH]c(-c3cscn3)nc2c1
outcome [1]: inactive | AC50 [2]: 10.2 µM (active) | outcome [3]: inactive | AC50 [4]: 52.8 µM (active) | outcome [5]: inactive | AC50 [15]: 0.781 µM (active)

COc1nc(C)nc(NC(=O)NS(=O)(=O)c2ccccc2OCCCl)n1
outcome [1]: inactive | outcome [2]: inactive | outcome [3]: inactive | outcome [4]: inactive | outcome [5]: inactive | outcome [7]: inactive | AC50 [8]: 6.77 µM (active) | outcome [12]: inactive

COC(=O)c1ccc(CNS(C)(=O)=O)cc1S(=O)(=O)NC(=O)Nc1nc(OC)cc(OC)n1
outcome [1]: inactive | outcome [2]: inactive | outcome [3]: inactive | outcome [4]: inactive | outcome [5]: inactive | outcome [7]: inactive | outcome [8]: inactive | outcome [16]: inactive | outcome [17]: inactive | outcome [15]: inactive | outcome [12]: inactive | outcome [13]: inactive

CC1(C)C(C=C(Cl)Cl)C1C(=O)OCc1cccc(Oc2ccccc2)c1 (centres undefined)
outcome [1]: inactive | AC50 [2]: 0.083 µM (active) | outcome [3]: inactive | AC50 [4]: 3.31 µM (active) | outcome [5]: inactive | outcome [6]: inactive | outcome [7]: inactive | outcome [18]: inactive | outcome [8]: inactive | outcome [9]: inactive | outcome [11]: inactive | outcome [15]: inactive | outcome [12]: inactive | outcome [13]: inactive

CCCN(CCC)C(=O)SCC
outcome [1]: inactive | AC50 [2]: 0.165 µM (active) | outcome [2]: inactive | outcome [3]: inactive | outcome [4]: inactive | outcome [5]: inactive | outcome [7]: inactive | outcome [18]: inactive | outcome [8]: inactive | outcome [9]: inactive | outcome [10]: inactive | outcome [11]: inactive | outcome [12]: inactive | outcome [13]: inactive

COC(=O)c1cccc(C)c1S(=O)(=O)NC(=O)Nc1nc(OCC(F)(F)F)nc(N(C)C)n1
outcome [1]: inactive | AC50 [2]: 8.96 µM (active) | outcome [3]: inactive | outcome [4]: inactive | outcome [7]: inactive | outcome [18]: inactive | AC50 [8]: 20 µM (active) | outcome [9]: inactive | outcome [10]: inactive | AC50 [11]: 20 µM (active) | AC50 [15]: 8.53 µM (active) | outcome [12]: inactive

CCOC(=O)C(C)Oc1ccc(Oc2cnc3cc(Cl)ccc3n2)cc1 (centres undefined)
outcome [1]: inactive | outcome [2]: inactive | AC50 [4]: 1.7 µM (active) | outcome [7]: inactive | outcome [8]: inactive | outcome [10]: inactive | outcome [11]: inactive | outcome [19]: inactive | outcome [13]: inactive | outcome [14]: inactive

C=CCOC(Cn1ccnc1)c1ccc(Cl)cc1Cl (centres undefined)
outcome [1]: inactive | AC50 [2]: 0.0186 µM (active) | AC50 [4]: 2.91 µM (active) | outcome [5]: inactive | outcome [6]: inactive | outcome [7]: inactive | AC50 [15]: 3.84 µM (active) | outcome [12]: inactive | outcome [14]: inactive

CCOC(=O)C(C)Oc1ccc(Oc2nc3ccc(Cl)cc3o2)cc1 (centres undefined)
outcome [1]: inactive | outcome [2]: inactive | AC50 [4]: 2.06 µM (active) | outcome [5]: inactive | outcome [6]: inactive | outcome [7]: inactive | outcome [8]: inactive | outcome [10]: inactive | outcome [15]: inactive | outcome [12]: inactive | outcome [13]: inactive
